# Assay results: PubChem BioAssay
# Unmarked numbers belong to inactive results. Active and inactive are the calls of the source.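 Rule for the calls, unless noted: active = mean inhibition above 46.5%, the solvent-only control mean plus 3 SD; inactive = the rest.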
# Columns and labels:
# [1] = test system: transactivating tegument protein VP16 (Human herpesvirus 1); test: compounds suppressing VP16-driven luciferase signal – cell-based, luminescence, single concentration, counter-screen for SRC2 inhibitor project (AID 652007; in the data active = inhibition above about 36%); settings: cell-based VP16 transactivation luciferase reporter, at 8.9 µM, hits give high values
# [2] = target: Nuclear receptor coactivator 2 (Homo sapiens) (UniProt Q15596); test: inhibition of GAL4-SRC2 driven luciferase expression – cell-based, luminescence, HEK293, triplicate, confirmation (AID 652008); settings: HEK293 GAL4-SRC2 luciferase reporter, at 8.9 µM, hits give high values;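 note: 0% = DMSO-treated cells and 100% = Gossypol at 36 µM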
# Nuclear receptor coactivator 2 (Homo sapiens), sequence (Q15596 whole entry, looked up, the tested form may be a part): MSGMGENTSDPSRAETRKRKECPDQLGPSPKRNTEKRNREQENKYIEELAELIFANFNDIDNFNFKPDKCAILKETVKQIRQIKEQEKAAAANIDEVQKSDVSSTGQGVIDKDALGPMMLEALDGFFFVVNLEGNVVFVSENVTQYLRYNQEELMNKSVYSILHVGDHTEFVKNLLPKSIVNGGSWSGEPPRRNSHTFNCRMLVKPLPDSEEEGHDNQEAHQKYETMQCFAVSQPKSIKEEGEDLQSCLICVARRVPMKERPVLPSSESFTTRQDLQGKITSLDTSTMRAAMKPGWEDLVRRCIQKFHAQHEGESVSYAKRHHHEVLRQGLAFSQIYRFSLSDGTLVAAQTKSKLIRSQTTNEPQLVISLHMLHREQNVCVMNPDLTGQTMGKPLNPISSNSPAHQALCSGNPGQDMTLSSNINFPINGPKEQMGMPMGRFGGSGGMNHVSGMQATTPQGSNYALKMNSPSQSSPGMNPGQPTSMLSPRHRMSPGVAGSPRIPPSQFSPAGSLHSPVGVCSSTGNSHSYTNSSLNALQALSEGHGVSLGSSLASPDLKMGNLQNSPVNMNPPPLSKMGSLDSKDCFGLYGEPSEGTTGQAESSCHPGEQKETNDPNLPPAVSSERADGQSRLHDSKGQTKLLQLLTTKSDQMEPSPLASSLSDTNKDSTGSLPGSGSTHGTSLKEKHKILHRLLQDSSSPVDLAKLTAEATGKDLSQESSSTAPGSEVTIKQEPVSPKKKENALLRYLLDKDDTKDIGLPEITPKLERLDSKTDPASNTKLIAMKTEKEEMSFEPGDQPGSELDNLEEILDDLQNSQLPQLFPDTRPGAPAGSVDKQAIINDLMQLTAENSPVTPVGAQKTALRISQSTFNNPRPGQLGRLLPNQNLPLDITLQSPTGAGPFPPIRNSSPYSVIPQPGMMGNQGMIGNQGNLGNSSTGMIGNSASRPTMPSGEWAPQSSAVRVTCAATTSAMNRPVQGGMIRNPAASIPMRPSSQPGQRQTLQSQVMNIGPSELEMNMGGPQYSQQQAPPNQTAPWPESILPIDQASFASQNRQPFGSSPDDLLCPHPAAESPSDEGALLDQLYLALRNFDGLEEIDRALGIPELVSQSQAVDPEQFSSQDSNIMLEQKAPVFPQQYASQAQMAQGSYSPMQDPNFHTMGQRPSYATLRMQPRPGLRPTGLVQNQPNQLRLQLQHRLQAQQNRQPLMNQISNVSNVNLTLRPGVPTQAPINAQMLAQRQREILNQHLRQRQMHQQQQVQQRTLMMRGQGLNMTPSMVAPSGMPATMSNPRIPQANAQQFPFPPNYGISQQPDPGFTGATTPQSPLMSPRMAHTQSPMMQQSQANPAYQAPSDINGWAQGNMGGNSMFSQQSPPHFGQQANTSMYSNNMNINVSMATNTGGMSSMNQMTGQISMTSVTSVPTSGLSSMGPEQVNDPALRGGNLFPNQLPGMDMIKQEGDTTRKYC
SMILES,inhibition [1],inhibition [2]
NS(=O)(=O)c1ccc(NC(=O)COc2ccc(C(=O)c3ccc(F)cc3)cc2)cc1,-1.97%,-2.94%
CC(C)COc1ccc(C/C(N)=N/n2cnnc2)cc1,22.1%,40.3%
O=C(Nc1ccc2c(c1)OCCO2)NC1(C(F)(F)F)Oc2ccccc2O1,-12.8%,43.7%
CN(C)c1ccc(CCc2ccc(N)cc2)cc1,12.3%,57.2% (active)
CC1CC(C)(C)Nc2ccc(OC(=O)c3ccco3)cc21 (configuration not stated),-46.6%,46.8% (active)
O=C(NCCCN1CCN(c2ccccc2)CC1)C1CCCN(c2ncnc3c2nc2n3CCCCC2)C1 (configuration not stated),6.18%,-21.6%
O=C(N/N=C/c1ccc([N+](=O)[O-])o1)c1cc2ccccc2o1,21.6%,56.4% (active)
COc1ccc(C(=O)C(CN2CCOCC2)c2ccccc2)cc1F (configuration not stated),-1.66%,13.4%
O=C(Nc1ccc(N2CCOCC2)cc1)c1cnsn1,-8.19%,34.3%
CCS(=O)(=O)c1ncc(Cl)c(C(=O)Nc2ccc(C)cc2)n1,1.43%,0.68%
CCC(C)[C@H](NC(=O)C1CC(=O)N(c2ccc(OC)cc2)C1)C(=O)N1CCCCC1 (some centres not stated),6.37%,10.3%
CCC(NC(=O)CCc1c(C)c2cc3c4c(oc3cc2oc1=O)CCCC4)C(=O)O (configuration not stated),38.3% (active),70.3% (active)
O=[N+]([O-])c1cccc2cnccc12,-10.2%,3.57%
C=C1CC2(OC1=O)c1ccccc1CCc1ccccc12,49.2% (active),29.7%
CCOc1cc(/C=C/C(=O)c2ccc3c(c2)OCCO3)ccc1OCC(=O)N(C)C,2.55%,16.2%
COc1cc(S(=O)(=O)N(C)Cc2ccc3c(c2)OCCO3)ccc1NC(C)=O,-27.6%,-19.6%
Cc1ccc2nc(-c3ccc4c(c3)OCCO4)cn2c1,58.9% (active),88.3% (active)
COc1ccc([C@H]2CC(=O)C=C(c3ccc(Oc4ccccc4)cc3)C2)cc1OC,10.7%,15.4%
Cc1ccc(C)c(OCc2ccc(C(=O)Nc3ccc([N+](=O)[O-])cn3)o2)c1,8.86%,35.9%
COc1ccc(CC(=O)NNC(=O)c2ccc(Br)o2)cc1,-9.53%,-27.1%
CCOc1cc(NC(=S)NCc2ccco2)c(OCC)cc1NC(=O)CC,-10.4%,-9.88%
Cc1ccc(O)c(/C=N/NC(=O)Cc2ccc(Cl)cc2)c1,-11.1%,-13.9%
CCN(CC)c1ccc(/C=C/c2cc(-c3ccccc3)c3ccccc3n2)cc1,-11.2%,-13.1%
COc1ccc(-c2nnc(SCc3cccc(F)c3)n2-c2ccccc2)cc1,-12.4%,-7.06%

SMILES,inhibition [1],inhibition [2]
CN1CCN(S(=O)(=O)c2ccc(N(C)Cc3cccc(F)c3)nc2)CC1,-0.35%,-11.8%
COc1cccc(Nc2nc(NCCO)c3ccccc3n2)c1,-14.1%,31.5%
O=S(=O)(c1ccc(NC(=S)NCc2ccncc2)cc1)N1CCCCC1,15.6%,0.63%
COc1ccc(/C=C2\SC(=S)N(CCCC(=O)N3CCOCC3)C2=O)cc1,45.9% (active),35.5%
Cc1cccnc1CN1CCN(C(=O)c2cc(COc3ccc4ncccc4c3)on2)CC1,8.23%,15.3%
COn1c2c(c3c4nonc4ccc31)CCCC2,0.98%,18.7%
Cc1ccc(NC(=O)C2CCN(S(=O)(=O)c3cc([N+](=O)[O-])ccc3Cl)CC2)nc1,10.7%,24.3%
CCOc1ccc(-n2c(C)nc3cc(C(=O)NCC4CCCO4)ccc32)cc1 (configuration not stated),-16.6%,-3.58%
Cc1ccc2sc(N(CCCN(C)C)C(=O)CN3C(=O)c4ccccc4C3=O)nc2c1C,-2.35%,3.74%
Cc1c(CCC(=O)N[C@@H](CCCNC(N)=O)C(=O)O)c(=O)oc2cc3oc4c(c3cc12)CCCC4,47.2% (active),57.7% (active)
CC(=O)Nc1cccc(-c2cc(NC(C)=O)c3ncc(-c4ccccc4)n3c2)c1,-11.4%,2.68%
CNc1ccc(N=Nc2cccc3ncccc23)cc1,-76%,14.4%
CCCCSc1nc(C)cc(SCC(=O)N/N=C/c2cccc(OC)c2O)n1,-16.2%,22.5%
CN(C)c1ccc(C(C[N+](=O)[O-])c2c(N)n(C)c(=O)n(C)c2=O)c(F)c1C#N (configuration not stated),6.34%,6.89%
Cc1ccc(-c2c3c(nc4sc(C(N)=O)c(N)c24)CCC3)cc1,1.89%,34.5%
Nn1cnnc1SCC(=O)N1CCc2ccccc2C1,3.54%,-22.3%
COC(=O)c1ccc(CN2CCc3ccc(NC(=O)c4ccncc4)cc3C2)cc1,-9.32%,26.8%
O=C(Nc1ccnn1C1CCN(C(=O)c2ccc(Cl)cc2)CC1)C1CC1,-6.97%,-7.33%
O=C(O)COc1ccccc1/C=N/NC(=O)Cc1csc(Nc2cccc(C(F)(F)F)c2)n1,-15.7%,-14.6%
C=C1CCC2C(C)(C)CCC[C@]2(C)[C@H]1CC1=C(O)C(=O)C(CO)=CC1=O (some centres not stated),93.6% (active),98.8% (active)
O=C(CCl)Nc1cccc(S(=O)(=O)NC2=NCCC2)c1,76.2% (active),38.1%
COc1cc(/C=C2\COC/C(=C\c3cc(OC)c(OC)c(OC)c3)C2=O)cc(OC)c1OC,96.8% (active),97.7% (active)
C=C1C(=O)[C@]23C[C@H]1CC[C@H]2[C@]1(C)CCC[C@@](C)(C(=O)OC)[C@H]1C[C@@H]3O,77.6% (active),90.4% (active)
Cc1nn(-c2ccccc2)c(N2CCCC2)c1/C=N/NC(=O)c1cccc(S(=O)(=O)Nc2ccc(Cl)cc2)c1,-8.85%,-16.7%

SMILES,inhibition [1],inhibition [2]
Cc1nc([N+](=O)[O-])c(C(=O)OCc2ccccc2F)n1C,-22.8%,1.38%
c1ccc(CCNc2ncnc3scc(C4COc5ccccc5O4)c23)cc1 (configuration not stated),-8.4%,-10.3%
Cc1onc(-c2ccccc2Cl)c1C(=O)N1CCC(Cc2ccccc2)CC1,9.05%,10.1%
COc1ccc(C(=O)Nn2c(SCC(=O)N3CCC(C)CC3)nc3ccccc3c2=O)cc1,23.9%,28.9%
C=CCNc1nc2ccccc2nc1NS(=O)(=O)c1ccc(Cl)cc1,-13.4%,-1.65%
CC(C)N=C(NS(=O)(=O)c1ccccc1)C(Cl)(Cl)Cl,7.46%,28.2%
COc1ccc(CN2C(=O)C(CC(=O)NCCN3CCOCC3)CC(C(=O)N(C(C)C)C(C)C)=C2C)cc1 (configuration not stated),0.37%,-36.3%
COc1ccc2nc(Sc3c([N+](=O)[O-])nc(C)n3Cc3ccccc3)[nH]c2c1,13.1%,37.8%
CC(C)(C)c1ccc(-c2noc(CCC(=O)NCC3CCCO3)n2)cc1 (configuration not stated),42.1% (active),67.2% (active)
Cn1nnnc1Sc1ncnc2scc(-c3ccc(Cl)cc3)c12,18.1%,42.2%
CNC(=O)c1nnsc1S(=O)(=O)c1ccc(Cl)cc1,49.1% (active),49.1% (active)
CCOC(=O)C1=C[C@@H](c2ccccc2)N(S(=O)(=O)c2ccc(C)cc2)[C@H]1c1ccc(F)cc1,-7.61%,-5.87%
Cc1cc(C(=O)CN2C(=O)C(=O)N(Cc3ccccc3)C2=O)c(C)n1-c1ccc2c(c1)OCCO2,-14.1%,-36%
Cc1ccc(C(=O)Nc2nc3ccccc3[nH]2)cc1,-3.8%,49.1% (active)
COc1ccc(S(=O)(=O)N2CCC(C(=O)c3ccc4c(c3)OCCO4)CC2)cc1,-0.72%,-0.4%
NNC(=O)COc1ccc(-c2nccc(-c3ccc(F)cc3)n2)cc1,-14.6%,32.3%
Cc1cccc(NC(=O)Nc2ccc(Cl)c(Cl)c2)n1,-83.6%,-16.7%
COc1cc2[nH]c3c(=O)n4c(nc3c2cc1OC)SCCC4,-66.2%,13.4%
CCOC(=O)C(=Cc1ccc(-n2cncn2)cc1)C(=O)OCC,15.5%,24.5%
C[N+]1(CC2COC3(CCCCC3)O2)CCCC1 (configuration not stated),-9.45%,-21.5%
CCOC(=O)[C@]12CCCC=C1N(Cc1cccc3ccccc13)C(=O)[C@H](CC(=O)N1CCOCC1)C2,-7.43%,-11%
CCOc1ccc(-c2nc(CSCC(=O)N3CCN(c4cccc(OC)c4)CC3)c(C)o2)cc1,23.2%,49.8% (active)
C[C@@H]1C(c2ccc(F)cc2)=NN(c2ccccc2)[C@H]1C(=O)N1CCOC1=O,-11.2%,-21.5%
